Laboratory results published in PubChem BioAssay (NCI).
About 83,000 compounds went through this panel and 20% of them were active in at least one assay; those are over-represented in the sample as a whole.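 Interpretation: 100, growth as untreated; towards 0, rising growth inhibition; 0, no net growth; 0 to -100, cell death. Compounds scoring below 10 were considered active.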 Values without a mark were called inactive. The source made the active and inactive calls.

Legend:
Test in all cases: NCI-60 one-dose screen, 48 h (100 = growth as untreated, 0 = no growth, -100 = all killed)
Conditions in all cases: 10 µM unless noted
NCI-H23 lung = system: NCI-H23 lung
NCI-H226 lung = system: NCI-H226 lung
NCI-H322M lung = system: NCI-H322M lung
HOP-62 NSCLC = system: HOP-62 NSCLC
NCI-H460 lung = system: NCI-H460 lung
HOP-92 NSCLC = system: HOP-92 NSCLC
NCI-H522 lung = system: NCI-H522 lung
A549/ATCC NSCLC = system: A549/ATCC NSCLC
786-0 renal = system: 786-0 renal
COLO 205 colon = system: COLO 205 colon
DU-145 prostate = system: DU-145 prostate
K-562 leukemia = system: K-562 leukemia
MALME-3M melanoma = system: MALME-3M melanoma
MDA-MB-231 breast = system: MDA-MB-231 breast
RXF 393 renal = system: RXF 393 renal
SF-268 CNS = system: SF-268 CNS
SF-295 CNS = system: SF-295 CNS
SF-539 CNS = system: SF-539 CNS
UACC-257 melanoma = system: UACC-257 melanoma
M14 melanoma = system: M14 melanoma

SMILES | growth (NCI-H23 lung) | growth (NCI-H226 lung) | growth (NCI-H322M lung) | growth (HOP-62 NSCLC) | growth (NCI-H460 lung) | growth (HOP-92 NSCLC) | growth (NCI-H522 lung) | growth (A549/ATCC NSCLC) | growth (786-0 renal) | growth (COLO 205 colon) | growth (DU-145 prostate) | growth (K-562 leukemia) | growth (MALME-3M melanoma) | growth (MDA-MB-231 breast) | growth (RXF 393 renal) | growth (SF-268 CNS) | growth (SF-295 CNS) | growth (SF-539 CNS) | growth (UACC-257 melanoma) | growth (M14 melanoma)
CCc1nnc(NC(=O)c2ccoc2COc2ccccc2)s1 | 57.9% | 74.3% | 86.9% | 56.3% | 27% | 74.8% | 38.6% | 62.1% | 72.2% | 44.2% | 75.4% | 12.3% | 47.5% | 55.9% | 54.2% | 66.7% | 36.1% | 43.5% | 76.9% | 11.7%
CCN1CCN(C(=O)[C@]23CCC(C)(C)C[C@@H]2C2=CC[C@@H]4[C@@]5(C)C/C(=C/c6cccnc6)C(=O)C(C)(C)[C@@H]5CC[C@@]4(C)[C@]2(C)CC3)CC1 | 27.1% | 32.9% | 62.3% | 44.5% | 12.1% | 9.8% (active) | 28.4% | 13.5% | 50.2% | 25.9% | 50% | 6.69% (active) | 30.3% | 40.7% | -7.84% (active) | 37.6% | 16.7% | 41.5% | 3.05% (active) | 34.4%
CC(C)C[C@@H](NC(=O)[C@@H](Cc1ccccc1)NC(=O)c1cnccn1)B1O[C@H]2[C@H](O)[C@@H](C(=O)NCCCC[C@@H]3NC(=O)[C@@H](Cc4ccccc4)NC(=O)[C@H](CC(=O)O)NC(=O)CNC(=O)[C@H](CCCN=C(N)N)NC3=O)O[C@@H](CN)[C@H]2O1 | -29.2% (active) | -45.8% (active) | 6.41% (active) | -50.5% (active) | -44.6% (active) | -70.4% (active) | -67.9% (active) | -55.2% (active) | -12.8% (active) | -81.1% (active) | -8.32% (active) | 2.76% (active) | -20.6% (active) | -9.73% (active) | -85.9% (active) | -37.1% (active) | -73.5% (active) | -31.9% (active) | -28% (active) | -0.783% (active)
Cn1c2c(Cl)c(Cl)ccc2c2c(C#N)c[nH]c(=O)c21 | 91% | 94.5% | 129% | 94.1% | 96.2% | 78.6% | 95.5% | 93.3% | 97.4% | 115% | 109% | 106% | 140% | 98.5% | 97.2% | 99% | 97.8% | 84.6% | 98.1% | 105%
CCCCCC1CCCCN1C(=O)OCC (stereo not given) | 106% | 122% | 112% | 117% | 108% | 75.9% | 98.2% | 105% | 88.2% | 101% | 105% | 94.9% | 90.9% | 103% | 170% | 99.7% | 123% | 107% | 106% | 97.4%
C[C@@H](C(=O)O)c1ccc2c3cc(Cl)ccc3n(Cc3cc(=O)oc4ccc(Cl)cc34)c2c1 | 95.6% | 103% | 86.3% | 103% | 111% | 108% | 90.7% | 102% | 95.9% | 113% | 103% | 98.2% | 89.5% | 106% | 116% | 93.4% | 103% | 102% | 104% | 100%
CCOC(=O)C1OC1(c1ccccc1)c1ccccc1 (stereo not given) | 111% | 106% | 120% | 118% | 109% | 107% | 107% | 84.3% | 117% | 119% | 108% | 109% | 110% | 98.9% | 113% | 94.2% | 113% | 106% | 95.7% | 107%
N#CC1=C(N)Oc2ccc3ccccc3c2C1c1ccccc1 (stereo not given) | 43.9% | 51.6% | 62.1% | 39.7% | 21.7% | 62.6% | 34.7% | 51% | 35.5% | 32.6% | 51.2% | 14.9% | 42.3% | 47% | 23.3% | 52.2% | 4.96% (active) | 11.4% | 61.7% | 13.6%
